Laboratory results as given in the supplement of paper PMC10849652.
Of roughly 8,800 targets only a part is listed; those with a hit were picked by preference. About 0.5% of all pairs of compound and target were hits.

Experiments:
Assay in all cases: log2 fold change, soluble protein after heating vs DMSO (PISA); higher = thermal stabilisation; K562 lysate, 10 uM; active = over 0.2 and 3.5 SD of the protein, either way, in both replicates (recomputed)
lapatinib = compound: CS(=O)(=O)CCNCc1ccc(-c2ccc3ncnc(Nc4ccc(OCc5cccc(F)c5)c(Cl)c4)c3c2)o1 [lapatinib]
Summary of the method: (§1)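 Log-two fold change in thermal stability relative to solvent controls is reported from duplicates. For each sample, crude K562 extract from dounce-homogenised pellets in PBS pH 7.4 with 1 mM MgCl2, at 1 mg/mL protein, was treated with 10 μM compound for 30 min. Aliquots heated for 3 min across 48°C-58°C were pooled, brought to 0.5% NP-40 at 4°C and cleared at 21,000xg for 90 min. The supernatant was quantified by TMTpro 16plex LC-MS/MS with channel sums equalised.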

pictilisib = compound: CS(=O)(=O)N1CCN(Cc2cc3nc(-c4cccc5[nH]ncc45)nc(N4CCOCC4)c3s2)CC1 [pictilisib]
Summary of the method: as §1

crizotinib = compound: C[C@@H](Oc1cc(-c2cnn(C3CCNCC3)c2)cnc1N)c1c(Cl)ccc(F)c1Cl [crizotinib]
Summary of the method: as §1

[1] = compound: C[C@H](C1=CC=C(C=C1)C(=O)NC2=C3C=CNC3=NC=C2)N
Summary of the method: as §1

duvelisib = compound: C[C@H](Nc1ncnc2nc[nH]c12)c1cc2cccc(Cl)c2c(=O)n1-c1ccccc1 [duvelisib]
Summary of the method: as §1

gandotinib = compound: Cc1cc(Nc2cc(CN3CCOCC3)c3nc(C)c(Cc4ccc(Cl)cc4F)n3n2)n[nH]1 [gandotinib]
Summary of the method: as §1

tozasertib = compound: Cc1cc(Nc2cc(N3CCN(C)CC3)nc(Sc3ccc(NC(=O)C4CC4)cc3)n2)n[nH]1 [tozasertib]
Summary of the method: as §1

doramapimod = compound: Cc1ccc(-n2nc(C(C)(C)C)cc2NC(=O)Nc2ccc(OCCN3CCOCC3)c3ccccc23)cc1 [doramapimod]
Summary of the method: as §1

bafetinib = compound: Cc1ccc(NC(=O)c2ccc(CN3CC[C@H](N(C)C)C3)c(C(F)(F)F)c2)cc1Nc1nccc(-c2cncnc2)n1 [bafetinib]
Summary of the method: as §1

[2] = compound: Cc1cccc(CC(=O)N2CCc3c2ccc(-c2cn(C)c4ncnc(N)c24)c3F)n1
Summary of the method: as §1

Measured: log2 fold change

CHMP4A isoform 2 (UniProt Q9BY43)
Sequence of UniProt Q9BY43 (Q9BY43 whole entry, looked up): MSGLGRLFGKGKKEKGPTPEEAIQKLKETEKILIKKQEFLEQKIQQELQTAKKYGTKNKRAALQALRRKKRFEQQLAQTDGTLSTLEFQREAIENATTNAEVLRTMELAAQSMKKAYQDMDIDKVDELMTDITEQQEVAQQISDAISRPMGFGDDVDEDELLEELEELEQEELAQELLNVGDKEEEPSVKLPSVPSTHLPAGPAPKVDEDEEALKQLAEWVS
active: [1] -0.227
inactive: lapatinib 0.009 | pictilisib 0.022 | crizotinib -0.047 | duvelisib -0.001 | gandotinib 0.182 | tozasertib -0.01 | doramapimod 0.054 | bafetinib -0.036 | [2] 0.18

DNAJC3 (UniProt Q13217)
Sequence of UniProt Q13217 (Q13217 whole entry, looked up): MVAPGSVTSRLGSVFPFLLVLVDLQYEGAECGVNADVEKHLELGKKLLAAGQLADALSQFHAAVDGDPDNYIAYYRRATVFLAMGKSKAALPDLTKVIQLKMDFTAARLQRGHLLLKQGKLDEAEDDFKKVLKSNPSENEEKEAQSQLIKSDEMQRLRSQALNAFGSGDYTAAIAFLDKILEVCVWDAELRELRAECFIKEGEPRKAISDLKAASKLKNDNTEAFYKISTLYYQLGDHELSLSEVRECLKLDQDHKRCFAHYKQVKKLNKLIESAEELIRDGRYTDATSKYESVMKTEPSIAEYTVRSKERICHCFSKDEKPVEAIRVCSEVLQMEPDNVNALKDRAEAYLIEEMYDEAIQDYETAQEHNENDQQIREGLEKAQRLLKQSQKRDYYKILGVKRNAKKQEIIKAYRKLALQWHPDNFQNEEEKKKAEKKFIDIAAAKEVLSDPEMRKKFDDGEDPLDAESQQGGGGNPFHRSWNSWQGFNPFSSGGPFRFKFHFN
inactive: lapatinib 0.01 | pictilisib -0.015 | crizotinib 0.047 | [1] 0.001 | duvelisib 0.046 | gandotinib 0.012 | tozasertib 0.014 | doramapimod -0.064 | bafetinib -0.002 | [2] -0.014

CSNK2A1 (UniProt P68400)
Sequence of UniProt P68400 (P68400 whole entry, looked up): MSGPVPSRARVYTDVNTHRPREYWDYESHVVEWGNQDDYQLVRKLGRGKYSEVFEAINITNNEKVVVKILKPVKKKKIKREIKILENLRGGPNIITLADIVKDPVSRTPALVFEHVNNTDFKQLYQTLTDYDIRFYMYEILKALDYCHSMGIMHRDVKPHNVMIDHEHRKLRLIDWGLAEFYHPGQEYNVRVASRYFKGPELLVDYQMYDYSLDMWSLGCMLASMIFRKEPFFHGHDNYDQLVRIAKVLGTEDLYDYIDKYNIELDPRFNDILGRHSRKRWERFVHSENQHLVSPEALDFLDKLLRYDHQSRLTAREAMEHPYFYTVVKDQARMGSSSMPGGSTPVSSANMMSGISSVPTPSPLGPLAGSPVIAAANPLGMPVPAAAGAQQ
inactive: lapatinib -0.038 | pictilisib 0.016 | crizotinib 0.007 | [1] -0.021 | duvelisib -0.002 | gandotinib -0.007 | tozasertib -0.006 | doramapimod -0.003 | bafetinib 0.027 | [2] -0.018

COMT (UniProt P21964)
Sequence of UniProt P21964 (P21964 whole entry, looked up): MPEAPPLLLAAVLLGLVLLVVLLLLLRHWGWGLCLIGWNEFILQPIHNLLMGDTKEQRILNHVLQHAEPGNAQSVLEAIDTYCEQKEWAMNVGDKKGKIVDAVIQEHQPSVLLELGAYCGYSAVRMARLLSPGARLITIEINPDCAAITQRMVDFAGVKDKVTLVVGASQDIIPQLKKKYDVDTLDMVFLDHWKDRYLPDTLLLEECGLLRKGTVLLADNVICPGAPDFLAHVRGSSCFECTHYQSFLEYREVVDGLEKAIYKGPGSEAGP
inactive: lapatinib -0.006 | pictilisib -0.007 | crizotinib 0.019 | [1] -0.052 | duvelisib -0.015 | gandotinib -0.008 | tozasertib -0.008 | doramapimod 0.038 | bafetinib 0.012 | [2] 0.01

COG6 (UniProt Q9Y2V7)
inactive: lapatinib 0.012 | pictilisib -0.019 | crizotinib -0.104 | [1] -0.137 | duvelisib 0.014 | gandotinib -0.115 | tozasertib -0.011 | doramapimod 0.037 | bafetinib -0.071 | [2] 0.142

CIB1 (UniProt Q99828)
inactive: lapatinib -0.073 | pictilisib 0.047 | crizotinib -0.046 | [1] 0.023 | duvelisib -0.006 | gandotinib -0.008 | tozasertib 0.06 | doramapimod 0.051 | bafetinib 0.115 | [2] 0.059

CIP2A (UniProt Q8TCG1)
inactive: lapatinib -0.02 | pictilisib -0.045 | crizotinib -0.101 | [1] -0.049 | duvelisib 0.012 | gandotinib -0.218 | tozasertib 0 | doramapimod 0.005 | bafetinib -0.047 | [2] 0.103

COPZ1 isoform 4 (UniProt P61923)
Sequence of UniProt P61923 (P61923 whole entry, looked up): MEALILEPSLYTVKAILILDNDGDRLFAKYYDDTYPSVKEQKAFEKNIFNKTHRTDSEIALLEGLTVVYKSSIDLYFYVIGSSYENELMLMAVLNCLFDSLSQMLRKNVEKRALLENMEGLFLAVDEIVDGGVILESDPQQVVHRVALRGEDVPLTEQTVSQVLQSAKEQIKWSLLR
inactive: lapatinib 0.161 | pictilisib 0.062 | crizotinib 0.09 | [1] 0.083 | duvelisib -0.022 | gandotinib -0.066 | tozasertib 0.028 | doramapimod -0.044 | bafetinib -0.048 | [2] -0.088

CSNK2A2 (UniProt P19784)
inactive: lapatinib -0.116 | pictilisib 0.057 | crizotinib -0.071 | [1] 0.099 | duvelisib -0.02 | gandotinib -0.1 | tozasertib -0.035 | doramapimod -0.015 | bafetinib 0.009 | [2] -0.041

DHRS11 (UniProt Q6UWP2)
Sequence of UniProt Q6UWP2 (Q6UWP2 whole entry, looked up): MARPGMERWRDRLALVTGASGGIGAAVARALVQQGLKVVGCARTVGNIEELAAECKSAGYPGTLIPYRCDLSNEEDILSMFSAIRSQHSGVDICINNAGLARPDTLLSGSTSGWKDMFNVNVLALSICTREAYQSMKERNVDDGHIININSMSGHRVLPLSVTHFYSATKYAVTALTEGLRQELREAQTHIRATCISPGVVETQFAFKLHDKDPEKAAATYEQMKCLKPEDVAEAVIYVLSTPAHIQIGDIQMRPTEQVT
inactive: lapatinib -0.017 | pictilisib 0.014 | crizotinib 0.024 | [1] -0.035 | duvelisib 0.024 | gandotinib -0.007 | tozasertib 0.028 | doramapimod -0.032 | bafetinib -0.051 | [2] -0.02

CTPS1 (UniProt P17812)
Sequence of UniProt P17812 (P17812 whole entry, looked up): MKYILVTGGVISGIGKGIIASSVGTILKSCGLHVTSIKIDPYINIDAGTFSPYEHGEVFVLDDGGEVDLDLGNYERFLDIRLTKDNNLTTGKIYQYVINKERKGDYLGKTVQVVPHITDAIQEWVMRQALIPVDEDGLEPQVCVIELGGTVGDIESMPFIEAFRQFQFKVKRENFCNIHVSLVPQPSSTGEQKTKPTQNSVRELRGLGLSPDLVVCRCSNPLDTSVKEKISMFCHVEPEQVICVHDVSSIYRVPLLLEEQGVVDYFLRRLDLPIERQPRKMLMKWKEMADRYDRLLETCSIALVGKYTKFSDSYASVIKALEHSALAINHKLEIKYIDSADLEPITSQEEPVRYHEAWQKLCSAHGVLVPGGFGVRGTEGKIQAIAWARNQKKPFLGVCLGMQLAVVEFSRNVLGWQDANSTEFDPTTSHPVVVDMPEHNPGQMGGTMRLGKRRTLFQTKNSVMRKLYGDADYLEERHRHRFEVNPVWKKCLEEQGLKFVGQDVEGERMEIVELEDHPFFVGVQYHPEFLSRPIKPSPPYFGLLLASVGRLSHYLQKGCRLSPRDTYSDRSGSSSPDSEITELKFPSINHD
inactive: lapatinib -0.007 | pictilisib -0.015 | crizotinib -0.044 | [1] 0.004 | duvelisib -0.003 | gandotinib -0.052 | tozasertib -0.004 | doramapimod 0.005 | bafetinib 0.078 | [2] 0.015

CSDE1 isoform 4 (UniProt O75534)
inactive: lapatinib 0.001 | pictilisib -0.004 | crizotinib -0.006 | [1] 0.041 | duvelisib -0.015 | gandotinib -0.095 | tozasertib 0.003 | doramapimod 0.005 | bafetinib -0.021 | [2] -0.017

CNP (UniProt P09543)
inactive: lapatinib 0.014 | pictilisib 0.015 | crizotinib -0.023 | [1] 0.002 | duvelisib -0.002 | gandotinib -0.047 | tozasertib 0.012 | doramapimod 0.039 | bafetinib -0.026 | [2] 0.022

CYP24A1 (UniProt Q07973)
Sequence of UniProt Q07973 (Q07973 whole entry, looked up): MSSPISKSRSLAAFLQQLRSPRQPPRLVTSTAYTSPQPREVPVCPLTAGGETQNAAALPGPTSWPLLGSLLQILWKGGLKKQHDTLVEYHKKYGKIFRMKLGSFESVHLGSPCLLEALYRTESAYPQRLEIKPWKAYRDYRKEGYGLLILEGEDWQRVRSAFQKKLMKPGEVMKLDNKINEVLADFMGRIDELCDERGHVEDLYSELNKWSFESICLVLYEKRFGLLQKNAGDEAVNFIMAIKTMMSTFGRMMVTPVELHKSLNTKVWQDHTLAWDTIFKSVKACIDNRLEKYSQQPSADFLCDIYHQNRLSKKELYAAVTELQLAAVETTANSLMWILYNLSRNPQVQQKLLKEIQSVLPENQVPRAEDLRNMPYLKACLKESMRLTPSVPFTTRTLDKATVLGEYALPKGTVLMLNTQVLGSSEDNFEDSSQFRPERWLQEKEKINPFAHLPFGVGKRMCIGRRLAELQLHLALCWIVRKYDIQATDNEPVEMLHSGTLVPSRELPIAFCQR
inactive: lapatinib -0.099 | pictilisib 0.015 | crizotinib -0.289 | duvelisib 0.077 | gandotinib 0.235 | tozasertib -0.02 | doramapimod 0.006 | bafetinib -0.209 | [2] 0.325
active: [1] -0.462

DPM1 (UniProt O60762)
inactive: lapatinib -0.003 | pictilisib 0.009 | crizotinib 0.009 | [1] 0.028 | duvelisib -0.018 | gandotinib -0.097 | tozasertib -0.014 | doramapimod -0.046 | bafetinib -0.061 | [2] 0.061

CIC (UniProt I3L2J0)
inactive: lapatinib -0.074 | pictilisib -0.02 | crizotinib -0.002 | [1] -0.052 | duvelisib -0.047 | gandotinib 0.006 | tozasertib 0.02 | doramapimod -0.036 | bafetinib -0.08 | [2] 0.037

CSTF2 (UniProt P33240)
inactive: lapatinib -0.006 | pictilisib -0.049 | crizotinib 0.003 | [1] -0.025 | duvelisib 0.044 | gandotinib 0.051 | tozasertib 0.033 | doramapimod 0.036 | bafetinib 0.03 | [2] -0.001

DNAH10 (UniProt Q8IVF4)
inactive: lapatinib -0.075 | pictilisib 0.066 | crizotinib -0.136 | duvelisib 0.044 | gandotinib 0.172 | tozasertib -0.024 | doramapimod 0.076 | bafetinib -0.08 | [2] 0.196
active: [1] -0.553

COL6A5 (UniProt A8TX70)
active: [1] -0.966 | [2] 0.486
inactive: lapatinib -0.07 | pictilisib -0.035 | crizotinib -0.197 | duvelisib 0.013 | gandotinib 0.295 | tozasertib -0.099 | doramapimod 0.053 | bafetinib -0.13

COG2 (UniProt Q14746)
inactive: lapatinib -0.009 | pictilisib -0.03 | crizotinib -0.041 | [1] -0.025 | duvelisib 0.025 | gandotinib -0.118 | tozasertib 0.012 | doramapimod 0.009 | bafetinib -0.027 | [2] 0.02

CMSS1 (UniProt Q9BQ75)
Sequence of UniProt Q9BQ75 (Q9BQ75 whole entry, looked up): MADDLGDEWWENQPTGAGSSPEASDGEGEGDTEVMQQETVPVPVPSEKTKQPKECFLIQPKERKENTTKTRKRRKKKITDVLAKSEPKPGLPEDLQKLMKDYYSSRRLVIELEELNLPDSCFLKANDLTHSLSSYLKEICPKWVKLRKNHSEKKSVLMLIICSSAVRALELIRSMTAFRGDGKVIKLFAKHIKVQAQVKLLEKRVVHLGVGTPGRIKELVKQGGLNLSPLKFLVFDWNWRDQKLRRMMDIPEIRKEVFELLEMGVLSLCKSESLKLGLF
inactive: lapatinib 0.012 | pictilisib 0.016 | crizotinib -0.021 | [1] 0.176 | duvelisib -0.001 | gandotinib -0.086 | tozasertib 0.009 | doramapimod 0.015 | bafetinib -0.026 | [2] -0.015

DOK1 (UniProt Q99704)
inactive: lapatinib 0.01 | pictilisib -0.026 | crizotinib 0.007 | [1] -0.056 | duvelisib -0.002 | gandotinib 0.042 | tozasertib 0.008 | doramapimod 0.044 | bafetinib -0.006 | [2] -0.001

DCTN1 (UniProt Q14203)
Sequence of UniProt Q14203 (Q14203 whole entry, looked up): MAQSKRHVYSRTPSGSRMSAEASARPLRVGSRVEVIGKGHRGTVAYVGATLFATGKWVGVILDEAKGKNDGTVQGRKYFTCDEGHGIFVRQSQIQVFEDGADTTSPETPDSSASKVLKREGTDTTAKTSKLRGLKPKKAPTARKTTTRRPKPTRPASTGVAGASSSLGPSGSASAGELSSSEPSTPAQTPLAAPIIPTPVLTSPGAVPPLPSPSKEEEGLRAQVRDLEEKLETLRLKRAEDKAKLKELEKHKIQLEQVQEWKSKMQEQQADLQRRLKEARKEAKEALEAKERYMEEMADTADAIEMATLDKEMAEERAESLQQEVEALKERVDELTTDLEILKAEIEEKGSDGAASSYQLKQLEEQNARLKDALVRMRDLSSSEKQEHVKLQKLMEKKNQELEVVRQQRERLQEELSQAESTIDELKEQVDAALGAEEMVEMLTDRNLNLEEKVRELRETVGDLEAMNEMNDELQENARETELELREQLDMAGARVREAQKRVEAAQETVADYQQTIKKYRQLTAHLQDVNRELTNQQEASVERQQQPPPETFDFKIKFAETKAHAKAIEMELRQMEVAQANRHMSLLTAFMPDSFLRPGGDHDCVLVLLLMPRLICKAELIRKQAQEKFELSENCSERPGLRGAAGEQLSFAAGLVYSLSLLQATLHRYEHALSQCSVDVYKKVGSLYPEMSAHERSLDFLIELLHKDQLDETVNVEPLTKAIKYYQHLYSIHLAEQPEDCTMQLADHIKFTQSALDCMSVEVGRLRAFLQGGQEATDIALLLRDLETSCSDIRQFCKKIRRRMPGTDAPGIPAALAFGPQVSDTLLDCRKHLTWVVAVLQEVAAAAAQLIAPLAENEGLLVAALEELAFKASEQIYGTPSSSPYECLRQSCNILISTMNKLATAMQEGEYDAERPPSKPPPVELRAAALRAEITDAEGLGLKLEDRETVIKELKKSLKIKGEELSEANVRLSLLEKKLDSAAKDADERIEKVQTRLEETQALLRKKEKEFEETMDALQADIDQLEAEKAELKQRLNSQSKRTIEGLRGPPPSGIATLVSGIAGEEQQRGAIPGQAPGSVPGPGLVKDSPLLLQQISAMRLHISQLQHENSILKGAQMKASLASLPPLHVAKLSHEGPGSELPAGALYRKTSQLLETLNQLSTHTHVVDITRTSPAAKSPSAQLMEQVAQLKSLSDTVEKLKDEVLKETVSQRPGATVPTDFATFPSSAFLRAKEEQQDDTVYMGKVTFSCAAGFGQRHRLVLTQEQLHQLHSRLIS
inactive: lapatinib -0.005 | pictilisib -0.021 | crizotinib -0.005 | [1] 0.027 | duvelisib 0.001 | gandotinib -0.029 | tozasertib -0.002 | doramapimod -0.013 | bafetinib -0.023 | [2] -0.005

DIAPH3 (UniProt Q9NSV4)
inactive: lapatinib 0.068 | pictilisib 0.005 | crizotinib 0.003 | [1] 0.039 | duvelisib -0.043 | gandotinib -0.102 | tozasertib -0.017 | doramapimod 0.036 | bafetinib -0.075 | [2] 0.135

CHML (UniProt P26374)
inactive: lapatinib -0.006 | pictilisib -0.003 | crizotinib 0.022 | [1] -0.012 | duvelisib 0.006 | gandotinib 0.013 | tozasertib -0.004 | doramapimod -0.025 | bafetinib 0.094 | [2] 0.004

CSNK1A1 (UniProt P48729)
Sequence of UniProt P48729 (P48729 whole entry, looked up): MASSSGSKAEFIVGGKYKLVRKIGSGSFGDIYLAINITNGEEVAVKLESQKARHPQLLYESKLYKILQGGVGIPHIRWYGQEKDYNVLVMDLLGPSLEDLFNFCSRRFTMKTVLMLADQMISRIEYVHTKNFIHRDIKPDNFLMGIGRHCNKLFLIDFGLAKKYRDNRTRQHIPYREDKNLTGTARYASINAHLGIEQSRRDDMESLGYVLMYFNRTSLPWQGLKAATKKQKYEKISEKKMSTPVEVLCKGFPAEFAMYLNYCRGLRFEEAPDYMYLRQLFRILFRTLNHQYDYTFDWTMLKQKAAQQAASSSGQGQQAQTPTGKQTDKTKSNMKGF
inactive: lapatinib -0.099 | pictilisib 0.084 | crizotinib -0.049 | [1] 0.084 | duvelisib -0.034 | gandotinib -0.077 | tozasertib -0.068 | doramapimod 0.027 | bafetinib 0 | [2] -0.01

COASY isoform 2 (UniProt Q13057)
inactive: lapatinib -0.01 | pictilisib 0.021 | crizotinib -0.084 | [1] -0.072 | duvelisib 0.004 | gandotinib 0.009 | tozasertib -0.022 | doramapimod -0.007 | bafetinib -0.043 | [2] 0.029

CHORDC1 (UniProt Q9UHD1)
inactive: lapatinib -0.001 | pictilisib 0.009 | crizotinib 0.022 | [1] 0.18 | duvelisib 0.006 | gandotinib -0.011 | tozasertib 0.022 | doramapimod -0.028 | bafetinib 0.022 | [2] -0.031
